Test results as given in PubChem BioAssay AID1159580 (chemical genetic matrix, 2015).
Where “and” joins values, the source holds several entries; their conditions need not be identical. Identical values can stand only once. Hit rate of the full screen: of about 5,500 compounds, about 2,000 (36%) were called active. Inconclusive results (about 18%) are left out. Rule as the data show it: active = normalized growth mostly below about 0.91 (no sharp cut-off); inconclusive = no clear call, values can overlap the other calls; inactive = mostly above about 0.92. The list shows a part of the results.

Assay: chemical genetic growth profiling, strain panel (AID 1159580);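 also: tested at 20 µM; growth read once vehicle control cultures reached saturation at 30 °C; 1 = growth at the plate median or of vehicle wells; lower values mean less growth of the strain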
Settings: S. cerevisiae deletion strains, growth OD

Measured: normalized growth

OC1C(O)C(O)C(O)C(O)C1O (stereo not given)
inactive: locus YAL013W, strain DEP1, stronger effect = lower value 0.998 | locus YAL021C, strain ccr4, stronger effect = lower value 0.996 | locus YAL026C, strain drs2, stronger effect = lower value 1 | locus YAL030W, strain snc1, stronger effect = lower value 0.997 | locus YBL061C, strain skt5, stronger effect = lower value 0.998 | locus YBR009C, strain hhf1, stronger effect = lower value 1.01 | locus YBR021W, strain FUR4, stronger effect = lower value 1.08 | locus YBR023C, strain chs3, stronger effect = lower value 0.997 | locus YBR171W, strain sec66, stronger effect = lower value 1 | locus YBR229C, strain ROT2, stronger effect = lower value 0.957 | locus YBR231C, strain swc5, stronger effect = lower value 0.999 | locus YBR279W, strain paf1, stronger effect = lower value 1 | locus YCL011C, strain gbp2, stronger effect = lower value 1.01 | locus YCL016C, strain dcc1, stronger effect = lower value 1.01 | locus YCL029C, strain bik1, stronger effect = lower value 0.981 | locus YCL061C, strain MRC1, stronger effect = lower value 0.996 | locus YCL069W, strain vba3, stronger effect = lower value 0.999 | locus YCR088W, strain abp1, stronger effect = lower value 1 | locus YDL005C, strain med2, stronger effect = lower value 1 | locus YDL035C, strain GPR1, stronger effect = lower value 1 | locus YDL040C, strain nat1, stronger effect = lower value 1 | locus YDL074C, strain BRE1, stronger effect = lower value 0.962 | locus YDL101C, strain DUN1, stronger effect = lower value 0.989 | locus YDL134C, strain PPH21, stronger effect = lower value 0.99 | locus YDL185W, strain tfp1, stronger effect = lower value 0.966 | locus YDL192W, strain arf1, stronger effect = lower value 0.977 | locus YDR001C, strain nth1, stronger effect = lower value 0.998 | locus YDR069C, strain doa4, stronger effect = lower value 0.999 | locus YDR101C, strain arx1, stronger effect = lower value 0.976 | locus YDR137W, strain rgp1, stronger effect = lower value 1 | locus YDR150W, strain NUM1, stronger effect = lower value 0.99 | locus YDR159W, strain sac3, stronger effect = lower value 0.993 | locus YDR162C, strain NBP2, stronger effect = lower value 0.994 | locus YDR195W, strain ref2 0.984 | locus YDR297W, strain sur2, stronger effect = lower value 1 | locus YDR318W, strain mcm21, stronger effect = lower value 0.992 | locus YDR334W, strain swr1, stronger effect = lower value 0.994 | locus YDR335W, strain msn5, stronger effect = lower value 1 | locus YDR388W, stronger effect = lower value 0.989 | locus YDR392W, strain spt3, stronger effect = lower value 0.999 | locus YDR502C, strain sam2, stronger effect = lower value 0.986 | locus YEL003W, strain gim4, stronger effect = lower value 1.01 | locus YEL037C, strain rad23, stronger effect = lower value 1 | locus YEL061C, strain CIN8 (second series), stronger effect = lower value 1 | locus YEL061C, strain CIN8, stronger effect = lower value 0.983 | locus YER015W, strain faa2, stronger effect = lower value 0.993 | locus YER016W, strain bim1, stronger effect = lower value 0.991 | locus YER110C, stronger effect = lower value 0.982 | locus YER111C, strain swi4, stronger effect = lower value 1 | locus YER155C, strain BEM2 (second series), stronger effect = lower value 1.01 | locus YER155C, strain BEM2, stronger effect = lower value 0.999 | locus YER167W, strain BCK2, stronger effect = lower value 0.995 | locus YFR010W, strain ubp6, stronger effect = lower value 1 | locus YGL078C, strain dbp3, stronger effect = lower value 0.973 | locus YGL086W, strain mad1, stronger effect = lower value 0.979 | locus YGL167C, strain pmr1, stronger effect = lower value 1 | locus YGL173C, strain kem1, stronger effect = lower value 1.01 | locus YGL227W, strain vid30, stronger effect = lower value 1.01 | locus YGL240W, strain doc1, stronger effect = lower value 0.989 | locus YGL248W, strain PDE1, stronger effect = lower value 0.969 | locus YGL253W, strain hxk2, stronger effect = lower value 1 | locus YGR135W, strain pre9, stronger effect = lower value 1.02 | locus YGR252W, strain gcn5, stronger effect = lower value 0.924 | locus YHR013C, strain ard1, stronger effect = lower value 1 | locus YHR027C, strain rpn1, stronger effect = lower value 1 | locus YHR030C, strain SLT2, stronger effect = lower value 0.975 and 1 | locus YHR079C, strain IRE1 (second series), stronger effect = lower value 0.99 | locus YHR079C, strain IRE1, stronger effect = lower value 0.973 | locus YHR094C, strain hxt1, stronger effect = lower value 0.996 | locus YHR129C, strain ARP1, stronger effect = lower value 0.993 | locus YHR142W, strain chs7, stronger effect = lower value 1.01 | locus YHR200W, strain rpn10, stronger effect = lower value 0.971 | locus YIL066C, strain RNR3, stronger effect = lower value 0.979 | locus YIL073C, strain SPO22, stronger effect = lower value 0.994 | locus YIL125W, strain kgd1, stronger effect = lower value 0.98 | locus YIR030C, strain dcg1, stronger effect = lower value 0.995 | locus YJL092W, strain hpr5, stronger effect = lower value 1 | locus YJL095W, strain BCK1 (second series), stronger effect = lower value 1 | locus YJL095W, strain BCK1, stronger effect = lower value 0.991 | locus YJL115W, strain asf1, stronger effect = lower value 1 | locus YJL129C, strain trk1, stronger effect = lower value 1.02 | locus YJL134W, strain LCB3, stronger effect = lower value 0.995 | locus YJL154C, strain vps35, stronger effect = lower value 1 | locus YJL164C, strain tpk1, stronger effect = lower value 0.999 | locus YJL166W, strain qcr8, stronger effect = lower value 1.01 | locus YJL168C, strain set2, stronger effect = lower value 0.998 | locus YJL187C, strain SWE1 (second series), stronger effect = lower value 0.97 | locus YJL187C, strain SWE1, stronger effect = lower value 1.01 | locus YJR043C, strain POL32, stronger effect = lower value 0.995 | locus YJR066W, strain TOR1, stronger effect = lower value 0.956
